Data reported in PubChem BioAssay (Tox21).
Results filed as inconclusive are left out. Active and inactive are the calls of the source. Unless noted, the call rests on the fitted dose curve; in most records, active means well fitted curve in the direction sought with a large enough effect in the repeat runs; inconclusive means weak or mixed curves; inactive means no such curve, though single readings can be large; an effect the other way counts as inactive or inconclusive.

Assays:
[1] = qHTS assay for small molecule agonists of the p53 signaling pathway (AID 651631; calls by dose curve; further: nearly all actives have a fitted effect of over 15% in size)
Summary of the method: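 Read-out is beta-lactamase FRET fluorescence measured 2 h after substrate addition at room temperature, in HCT-116 cells with a p53 response element-driven reporter exposed to compounds for 16 h at 37 °C.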

[2] = qHTS assay for small molecules that induce genotoxicity in human embryonic kidney cells expressing luciferase-tagged ATAD5 (AID 651632); further: nearly all actives have a fitted effect of over 15% in size
Summary of the method: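 Luminescent reporter readout, HEK293T ATAD5-luc line: 16 hr drug exposure (37C, 5% CO2) followed by Amplite, 30 min RT.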

[3] = qHTS assay for small molecule agonists of the p53 signaling pathway - cell viability (AID 651633; calls by dose curve;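 further: p53RE-bla HCT reporter cells with a stable beta-lactamase p53 reporter; series mostly up to about 83 µM; nearly all actives have a fitted effect of over 30% in size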)
Summary of the method: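 p53RE-bla cells were treated with compound for 16 hours at 37 C. Cytotoxicity was then measured as CellTiter-Glo luminescence after 30 min at room temperature.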

[4] = qHTS assay for small molecules that induce genotoxicity in human embryonic kidney cells expressing luciferase-tagged ATAD5 - cell viability (AID 651634; calls by dose curve; further: nearly all actives have a fitted effect of over 25% in size)
Summary of the method: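 Viability read: CellTiter-Fluor fluorescence, 30 min at 37C. Cells: HEK293T, luciferase-tagged ATAD5. Exposure: 15.5 hr, 37C, 5% CO2, compound or DMSO vehicle.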

[5] = qHTS assay for small molecule disruptors of the mitochondrial membrane potential - cell viability (AID 720634; calls by dose curve;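 further: human HepG2 liver cancer cells; series mostly up to about 83 µM; nearly all actives have a fitted effect of over 20% in size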)
Summary of the method: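 HepG2, 1 hr compound, 37 C. ATP luminescence via CellTiter-Glo, 30 min RT, same well as m-MPI.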

[6] = qHTS assay to test for compound auto fluorescence at 535 nm (green) in HepG2 cells (AID 720675)
[7] = qHTS assay to test for compound auto fluorescence at 460 nm (blue) in HEK293 cells (AID 720678)
Summary of the method: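 HEK293 cells (2,000/well, medium with 10% dialyzed FBS) attached 4-5 hr, then exposed to compound overnight at 37C, 5% CO2. Blue fluorescence read at 405/460 nm, with triamterene as reference fluorophore.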

[8] = qHTS assay to test for compound auto fluorescence at 590 nm (red) in HEK293 cells (AID 720679)
Summary of the method: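 HEK293 cells (2,000/well, 10% dialyzed FBS) attached 4-5 hr, then dosed with compound or DMSO and incubated overnight at 37C, 5% CO2. Red fluorescence read at 540/590 nm, Rose Bengal sodium as reference fluorophore.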

[9] = qHTS assay to test for compound auto fluorescence at 535 nm (green) in HEK293 cells (AID 720680)
[10] = qHTS assay to test for compound auto fluorescence at 460 nm (blue) in HEK293 cell free culture (AID 720681)
Summary of the method: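 Compounds were added to cell-free DMEM with 10% FBS and fluorescence read directly. The blue channel used 405 nm excitation and 460 nm emission, with triamterene as the reference fluorophore.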

[11] = qHTS assay to test for compound auto fluorescence at 535 nm (green) in HEK293 cell free culture (AID 720682)
Summary of the method: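 Fluorescein serves as the green reference fluorophore; each compound's intrinsic emission at 535 nm (excitation 485 nm) is reported as an equivalent amount of that dye, measured in serum-containing DMEM without cells.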

[12] = qHTS assay to test for compound auto fluorescence at 590 nm (red) in HEK293 cell free culture (AID 720683)
Summary of the method: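 Cell-free wells of DMEM with 10% FBS received compound, and intrinsic fluorescence was read at excitation/emission 540/590 nm. Values expressed as equivalence to Rose Bengal sodium.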

[13] = qHTS assay to test for compound auto fluorescence at 590 nm (red) in HepG2 cell free culture (AID 720684)
Summary of the method: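 Compound was pinned into wells holding MEM with 10% FBS and no cells, and red fluorescence was read at Ex/Em 540/590 nm. Signal is expressed as auto fluorescence equivalency relative to Rose Bengal sodium.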

[14] = qHTS assay to test for compound auto fluorescence at 460 nm (blue) in HepG2 cell free culture (AID 720685)
Summary of the method: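 Compound (23 nL) or DMSO pinned into cell-free MEM with 10% FBS; blue fluorescence read at 405/460 nm excitation/emission, expressed as auto-fluorescence equivalency to triamterene.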

[15] = qHTS assay to test for compound auto fluorescence at 535 nm (green) in HepG2 cell free culture (AID 720686)
[16] = qHTS assay to test for compound auto fluorescence at 460 nm (blue) in HepG2 cells (AID 720687)
Summary of the method: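 HepG2 cells in MEM with 10% FBS, attached overnight at 37 C, were exposed to compound or DMSO for 1 hr at 37 C, 5% CO2. Blue fluorescence was read at 405/460 nm, with triamterene as reference fluorophore.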

[17] = target: Glucocorticoid receptor (Homo sapiens) (UniProt P04150); assay: qHTS assay to identify small molecule agonists of the glucocorticoid receptor (GR) signaling pathway (AID 720691; active means well fitted activation curve with a large enough effect in the signal ratio in the repeat runs, not every such curve was filed as active; the % refers to the signal ratio)
Summary of the method: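 qHTS in GR-bla HeLa cells: 4 h settling at 37 C/5% CO2, 18 h compound incubation at 37 C, 2 h LiveBLAzer B/G FRET substrate at room temperature, fluorescence intensity measured.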

[18] = target: Glucocorticoid receptor (Homo sapiens) (UniProt P04150); assay: qHTS assay to identify small molecule antagonists of the glucocorticoid receptor (GR) signaling pathway (AID 720692; active means well fitted inhibition curve with a large enough effect in the signal ratio in the repeat runs, not every such curve was filed as active; the % refers to the signal ratio)
Summary of the method: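 Inhibition of glucocorticoid signalling is measured in HeLa cells with a GRE-controlled beta-lactamase reporter; cells are co-treated with compound and 5 nM dexamethasone (final) for 18 h before FRET substrate readout.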

[19] = qHTS assay to test for compound auto fluorescence at 590 nm (red) in HepG2 cells (AID 720674)
Summary of the method: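 Fluorescence at 590 nm emission following 540 nm excitation was recorded from HepG2 wells one hour after compound transfer, with DMSO-only wells as vehicle and Rose Bengal sodium equivalency as the scale.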

[20] = qHTS assay for small molecule disruptors of the mitochondrial membrane potential (AID 720635)
Summary of the method: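 HepG2 cells exposed to compound 1 hr at 37C, then Mito-MPS dye 30 min. Ratio read of aggregate (540/590 nm) versus monomer (490/535 nm) fluorescence.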

Measured: Potency

Glucocorticoid receptor (Homo sapiens), sequence (P04150 whole entry, looked up): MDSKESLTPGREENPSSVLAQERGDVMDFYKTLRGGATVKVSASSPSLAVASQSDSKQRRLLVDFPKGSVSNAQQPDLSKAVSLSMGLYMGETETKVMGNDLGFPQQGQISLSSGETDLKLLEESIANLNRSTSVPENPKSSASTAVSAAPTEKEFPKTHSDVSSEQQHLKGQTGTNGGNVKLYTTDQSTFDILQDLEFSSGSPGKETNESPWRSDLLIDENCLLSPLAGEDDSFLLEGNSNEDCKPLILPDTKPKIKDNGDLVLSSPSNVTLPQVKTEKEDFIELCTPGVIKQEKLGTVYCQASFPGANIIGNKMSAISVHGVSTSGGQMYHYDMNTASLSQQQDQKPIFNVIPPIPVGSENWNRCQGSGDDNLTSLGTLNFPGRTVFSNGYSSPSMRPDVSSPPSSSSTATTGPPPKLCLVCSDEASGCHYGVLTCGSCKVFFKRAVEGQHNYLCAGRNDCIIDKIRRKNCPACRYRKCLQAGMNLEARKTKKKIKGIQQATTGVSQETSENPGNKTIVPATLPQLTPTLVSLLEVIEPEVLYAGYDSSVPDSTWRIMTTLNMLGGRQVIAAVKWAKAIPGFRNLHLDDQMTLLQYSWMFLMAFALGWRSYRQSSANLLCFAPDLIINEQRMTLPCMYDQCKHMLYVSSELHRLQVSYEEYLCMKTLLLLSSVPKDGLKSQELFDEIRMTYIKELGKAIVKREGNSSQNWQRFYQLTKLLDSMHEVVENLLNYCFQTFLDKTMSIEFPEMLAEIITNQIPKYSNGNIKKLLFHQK

C=CCCCCCCCC
not listed: [19] | [20]
inactive: all other assays above

CC1(C)[C@H]2CC[C@](C)(C2)[C@H]1O
not listed: [4] | [17] | [18] | [20]
inactive: all other assays above

O=C1CCCCO1
not listed: [5] | [10] | [18] | [20]
inactive: all other assays above

CCCCCCCCCCCCCCCCCC#N
not listed: [4] | [10] | [18]
inactive: all other assays above

O=C(Cn1ccnc1[N+](=O)[O-])NCc1ccccc1
not listed: [4] | [8]
inactive: all other assays above

CC(=O)C1C(=O)C=C(C)OC1=O (centres undefined)
not listed: [4] | [18] | [20]
inactive: all other assays above

C/C(CC(C)C)=N\O
not listed: [4] | [10]
inactive: all other assays above

C=C(C)[C@@H]1CC=C(C)CC1
not listed: [5] | [10] | [17] | [18] | [20]
inactive: all other assays above

C=CCCCC
not listed: [4] | [5] | [18] | [20]
inactive: all other assays above

CCOCCOCC
not listed: [8] | [20]
inactive: all other assays above

Cc1cc(C)c(C(=O)O)c(C)c1
not listed: [4] | [10] | [19]
inactive: all other assays above

CSc1cnccn1
not listed: [4] | [8] | [10] | [17] | [18]
inactive: all other assays above

CC(C)Nc1ccccc1
not listed: [4] | [8]
inactive: all other assays above

O=C(O)CONC(=O)c1ccccc1
not listed: [17] | [18] | [19] | [20]
inactive: all other assays above

CC(=O)C(C)O (centres undefined)
not listed: [3] | [17] | [18]
inactive: all other assays above

Cn1c(=O)c2[nH]c(Br)nc2n(C)c1=O
not listed: [4] | [18] | [20]
inactive: all other assays above
